KLF5 inhibitor: inhibitors of KLF5 expression | hit rate 0.23% among 290,000 | AID 1700 | inhibition, % at 5 µM | DLD-1 KLF5 promoter-luciferase reporter, luminescence;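 active means inhibition above a per-plate limit of that plate's mean compound inhibition plus 3 SD, cut at about 60% in these data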;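 further: 0% = DMSO wells and 100% = LY294002 at 200 µM; higher means less KLF5 promoter-driven luciferase light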
aSyn 5UTR inh: MLPCN primary screen, SNCA 5' untranslated region | alpha-synuclein 5'UTR reporter, inhibitor activity | hit rate 0.82% among 300,000 | inhibition, % (tested at 7.5 µM); in the data active means inhibition above about 60%;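 further: H4 neuroglioblastoma cells stably carrying SNCA 5'UTR luciferase fusion; 0% = DMSO wells and 100% = positive control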
IEC-6 tox: counter-screen for KLF5 inhibitors: cytotoxicity in IEC-6 cells; IEC-6 cytotoxicity, luminescence viability; inhibition, % at 5 µM; hit rate 0.78% among 290,000; in the data active means inhibition above about 22%;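 further: 0% = plate median of test compound wells and 100% = cytotoxic reference compound wells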
APP 5UTR inh: APP translation inhibition; SH-SY5Y APP 5'UTR-luciferase reporter, luminescence; inhibition, % at 2 µM; hit rate 0.82% among 190,000;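 active means inhibition above a set limit, derived from the sample mean plus 3 SD, cut at about 45% in these data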
BaF3 tox: parental Ba/F3 viability inhibition as JAK2V617F counter-screen; inhibition, % at 5.6 µM; AID 1486; hit rate 1.1% among 220,000; CellTiter-Glo ATP luminescence;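 active means inhibition above a per-campaign cutoff, the mean inhibition of all tested compounds plus 3 SD, cut at about 27% in these data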;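 further: 0% = DMSO wells and 100% = JAK Inhibitor I control wells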
Ba/F3 V617F tox: lowers viability of Ba/F3 cells expressing EpoR and JAK2V617F; ATP luminescence; inhibition, % at 5.6 µM; hit rate 1.1% among 220,000; AID 1446;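 active means inhibition above the campaign mean plus 3 SD over all tested compounds, cut at about 24% in these data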;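 further: cytokine-independent growth of Ba/F3 cells driven by EpoR plus mutant JAK2; 0% = DMSO-treated cells and 100% = JAK inhibitor I control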
* hit, by the source's call. Most compounds without a hit are left out; they make up all but 2.2% or so of the library.

What do the screens show for `Cc1ccc(NC(=O)CSc2nc(=O)n(Cc3ccncc3)c3c2CCC3)c(C)c1`?
aSyn 5UTR inh: -4

How did COc1cc(/C=N/NC(=O)CSc2cc(C)c(Br)cc2C)ccc1O do in these assays?
KLF5 inhibitor: -11; aSyn 5UTR inh: 2; IEC-6 tox: 13; APP 5UTR inh: -16; BaF3 tox: 3; Ba/F3 V617F tox: -1

How did Cc1nc2c(-c3ccccc3)c(C)nn2c(C)c1CCC(=O)O do in these assays?
KLF5 inhibitor: 2; aSyn 5UTR inh: 9; IEC-6 tox: 3; APP 5UTR inh: -2; BaF3 tox: 4; Ba/F3 V617F tox: 0

How did COCCOC(=O)c1[nH]c2c(c1C)C(=O)CC(c1ccc(N(C)C)cc1)C2 (configuration not stated) do in these assays?
KLF5 inhibitor: -61; aSyn 5UTR inh: -45; IEC-6 tox: 0; APP 5UTR inh: -27; BaF3 tox: 2; Ba/F3 V617F tox: -4

Results for Cc1ccc(-c2c[n+](CC(=O)c3ccc(Br)cc3)c3n2CCCCC3)cc1 ?
KLF5 inhibitor: -8; aSyn 5UTR inh: 19; IEC-6 tox: 3; APP 5UTR inh: -16; BaF3 tox: 69*; Ba/F3 V617F tox: 77*

Results for C=CC(=O)N=c1sc2ccccc2n1-c1ccccc1 ?
KLF5 inhibitor: -14; aSyn 5UTR inh: 70*; IEC-6 tox: 13; APP 5UTR inh: 39; BaF3 tox: 2; Ba/F3 V617F tox: 3

How did COc1cccc(C(=O)Oc2c(CN3CCOCC3)cc(Cl)c3cccnc23)c1 do in these assays?
KLF5 inhibitor: -11; aSyn 5UTR inh: 89*; IEC-6 tox: -6; APP 5UTR inh: 38; BaF3 tox: 2; Ba/F3 V617F tox: -1

How did COc1cc2c(cc1NC(=O)c1cccc([N+](=O)[O-])c1)oc1ccccc12 do in these assays?
KLF5 inhibitor: -43; aSyn 5UTR inh: 81*; IEC-6 tox: -3; APP 5UTR inh: -6; BaF3 tox: -1; Ba/F3 V617F tox: 0

How did O=c1c2ccc(Cl)cc2nc(-c2cccc(C(F)(F)F)c2)n1O do in these assays?
KLF5 inhibitor: 40; aSyn 5UTR inh: 78*; IEC-6 tox: -6; APP 5UTR inh: -5; BaF3 tox: 56*; Ba/F3 V617F tox: 60*

How did O=C(N/N=C/c1cccnc1)c1ccc(NC(=O)C(c2ccccc2)c2ccccc2)cc1 do in these assays?
KLF5 inhibitor: -23; aSyn 5UTR inh: 111*; IEC-6 tox: -5; APP 5UTR inh: 70*; BaF3 tox: 2; Ba/F3 V617F tox: 2

What do the screens show for `COc1ccc2c(c1)c1ccc3c(c1n2C)C(=O)C=CC3=O`?
KLF5 inhibitor: -41; IEC-6 tox: 6; BaF3 tox: 35*; Ba/F3 V617F tox: 58*

Results for FC(F)Oc1ccc(-n2cc(-c3ccccc3)[n+]3c2CCCCC3)cc1 ?
KLF5 inhibitor: -9; aSyn 5UTR inh: -1; IEC-6 tox: -2; BaF3 tox: 63*; Ba/F3 V617F tox: 65*

What do the screens show for `CCCOc1ccc(/C=N/Nc2cccc([N+](=O)[O-])c2)c(O)c1`?
KLF5 inhibitor: -39; aSyn 5UTR inh: -164; IEC-6 tox: -6; APP 5UTR inh: -15; BaF3 tox: 1; Ba/F3 V617F tox: 1

What do the screens show for `COc1ccc(OCc2cc(-c3ccc(Cl)cc3)no2)cc1`?
KLF5 inhibitor: 3; aSyn 5UTR inh: -32; IEC-6 tox: 2; APP 5UTR inh: 6; BaF3 tox: 0; Ba/F3 V617F tox: -1

Results for CCN1CCN(CCCN(Cc2ccco2)C(=S)Nc2cc(Cl)ccc2C)CC1 ?
KLF5 inhibitor: -26; aSyn 5UTR inh: 16; IEC-6 tox: 3; APP 5UTR inh: -6; BaF3 tox: 69*; Ba/F3 V617F tox: 63*

Results for Cc1ccc(-c2cc(N)n[nH]2)cc1 ?
KLF5 inhibitor: -17; aSyn 5UTR inh: -73; IEC-6 tox: -1; APP 5UTR inh: 8; BaF3 tox: 0; Ba/F3 V617F tox: 2

How did O=C(Oc1ccc(-c2nnco2)cc1)C1CCN(C(=O)c2ccc(F)cc2)CC1 do in these assays?
KLF5 inhibitor: -30; aSyn 5UTR inh: 5; IEC-6 tox: -2

What do the screens show for `COc1ccc(S(=O)(=O)N2CCC(C(=O)NCc3ccncc3)CC2)cc1OC`?
KLF5 inhibitor: 1; aSyn 5UTR inh: 10; IEC-6 tox: 8

Results for COc1ccccc1OCCSc1nc2ccccc2c(=O)[nH]1 ?
KLF5 inhibitor: -36; aSyn 5UTR inh: -4; IEC-6 tox: 3; APP 5UTR inh: -12; BaF3 tox: 95*; Ba/F3 V617F tox: 1

Results for CCOc1ccccc1CN1CCN(C/C=C/c2ccc(OC)cc2)CC1CCO (configuration not stated) ?
KLF5 inhibitor: 10; aSyn 5UTR inh: 4; IEC-6 tox: 11; APP 5UTR inh: 15; BaF3 tox: 43*; Ba/F3 V617F tox: 4

Results for O=C(Nc1cccnc1)c1ccc(-c2ccccc2)cc1 ?
KLF5 inhibitor: 2; aSyn 5UTR inh: -163; IEC-6 tox: 9; APP 5UTR inh: -110; BaF3 tox: 3; Ba/F3 V617F tox: 1

Results for COCCNC(=O)Cc1c(C)c2c(cc(C)c3c(C)coc32)oc1=O ?
KLF5 inhibitor: -52; aSyn 5UTR inh: -15; IEC-6 tox: 0

What do the screens show for `O=C(CN1CCCCC1)NNC(=O)c1cccc(Br)c1`?
KLF5 inhibitor: -5; aSyn 5UTR inh: 3; IEC-6 tox: -3

What do the screens show for `C#CC[N+]1(CC#Cc2ccccc2)CCOCC1`?
KLF5 inhibitor: -14; aSyn 5UTR inh: -33; IEC-6 tox: -2; APP 5UTR inh: 8; BaF3 tox: 12; Ba/F3 V617F tox: 3

Results for CCOC(=O)C1CCN(C(=O)Nc2cc(Cl)cc(Cl)c2)CC1 ?
KLF5 inhibitor: 5; aSyn 5UTR inh: 7; IEC-6 tox: 0; BaF3 tox: -2; Ba/F3 V617F tox: 0

What do the screens show for `COCC(C)NC(=O)CSc1nc2ccccc2c(=O)n1CCc1ccc(S(N)(=O)=O)cc1` (configuration not stated)?
KLF5 inhibitor: 13; aSyn 5UTR inh: -5; IEC-6 tox: -4

What do the screens show for `CNC(=O)COc1ccc(S(=O)(=O)Nc2ccc(C)cc2)cc1`?
KLF5 inhibitor: -14; aSyn 5UTR inh: 4; IEC-6 tox: -1; BaF3 tox: -2; Ba/F3 V617F tox: 0

What do the screens show for `CC(C)c1cc(C(C)C)c(S(=O)(=O)N2c3ccccc3[C@]3(Br)C[C@H]4C(=O)N[C@@H](Cc5ccccc5)C(=O)N4[C@H]23)c(C(C)C)c1`?
aSyn 5UTR inh: 65*

What do the screens show for `Cc1[nH]c2ccccc2c1CCN(Cc1cccnc1)C(=S)Nc1cccc(F)c1`?
KLF5 inhibitor: -7; aSyn 5UTR inh: 17; IEC-6 tox: 2; APP 5UTR inh: -22; BaF3 tox: 30*; Ba/F3 V617F tox: 27*

Results for CC(C)(C)c1ccc(C(=O)Nc2ccc(CC(=O)O)cc2)o1 ?
KLF5 inhibitor: 48; aSyn 5UTR inh: 111*; IEC-6 tox: 0; BaF3 tox: 4; Ba/F3 V617F tox: 0

How did O=C(CCN1C(=O)/C(=C/c2ccccc2Cl)SC1=S)NNC(=O)c1ccccc1O do in these assays?
KLF5 inhibitor: -3; aSyn 5UTR inh: 13; IEC-6 tox: -10

How did COc1ccc(C(=O)Nc2cc(OC)cc(OC)c2)cc1 do in these assays?
KLF5 inhibitor: -84; aSyn 5UTR inh: -62; IEC-6 tox: 9; APP 5UTR inh: -125; BaF3 tox: 69*; Ba/F3 V617F tox: 4

Screening results (PubChem)
